Inconclusive results are not listed. Active and inactive are the calls of the source. Rule for the calls, unless noted: active = hit-call score of the fitted dose curve at least 0.9, where 1 is the maximum; inconclusive = response in the unintended direction; inactive = score below 0.9.
Tested on: not listed separately
Assay: CCTE_Deisenroth_AIME_384WELL_CTox_Inactive: Cytotoxicity Assessment (CTOX) in CCTE's 384-well Estrogen Receptor Transactivation Assay without AIME metabolic competence (metabolism negative), Deisenroth Lab (AID 2284039);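 note: cell viability via live-cell protease substrate cleaved to fluorescent probe; cells exposed 24 h to medium preincubated 2 h with alginate-water beads without S9; loss of fluorescence signal means loss of viability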
Summary of the method: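 Metabolism-negative arm: chemicals (10-point, 0.002 - 200 uM) preincubated 2 h with alginate-water lids, medium moved onto VM7Luc4E2 cells for 24 h. Fluorescent live-cell protease readout; bidirectional curve fit.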
For C[C@]12C=CC(=O)C=C1CC[C@@H]1[C@@H]2C(=O)C[C@@]2(C)[C@H]1CC[C@]2(O)C(=O)CO, the outcome was “inactive”.
For CCNc1cccc(C)c1, the outcome was “inactive”.
With CCCCCC(=O)O the outcome was “inactive”.
With CNCc1cc(F)ccc1Oc1ccc(Cl)c(Cl)c1 the AC50 was 19.8 µM (active).
With CC1=C(/C=C/C(C)=C/C=C/C(C)=C/CO)C(C)(C)CCC1 the outcome was “inactive”.

Molecular target: Estrogen receptor (Homo sapiens) (UniProt P03372)
Sequence (P03372 whole entry, looked up): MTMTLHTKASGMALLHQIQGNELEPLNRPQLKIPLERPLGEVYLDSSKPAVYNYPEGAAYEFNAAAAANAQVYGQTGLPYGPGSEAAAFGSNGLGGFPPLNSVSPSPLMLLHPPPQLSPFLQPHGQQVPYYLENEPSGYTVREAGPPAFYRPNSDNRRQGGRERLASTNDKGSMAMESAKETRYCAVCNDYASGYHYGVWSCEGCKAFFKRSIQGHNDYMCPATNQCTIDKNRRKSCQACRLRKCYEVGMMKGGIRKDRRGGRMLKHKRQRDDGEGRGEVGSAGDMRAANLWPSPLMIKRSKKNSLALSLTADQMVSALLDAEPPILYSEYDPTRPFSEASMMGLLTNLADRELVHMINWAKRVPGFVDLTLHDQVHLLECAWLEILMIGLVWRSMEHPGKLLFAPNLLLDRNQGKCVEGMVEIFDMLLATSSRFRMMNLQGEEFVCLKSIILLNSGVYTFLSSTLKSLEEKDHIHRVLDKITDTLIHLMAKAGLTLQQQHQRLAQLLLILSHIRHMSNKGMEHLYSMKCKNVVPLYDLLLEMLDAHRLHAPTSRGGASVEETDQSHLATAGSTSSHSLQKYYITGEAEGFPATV
Assay: CCTE_Deisenroth_AIME_384WELL_LUC_Shift: CCTE's 384-well Estrogen Receptor Transactivation Assay with AIME metabolic competence data shift (ERTA luciferase; difference in metabolism positive and negative), Deisenroth Lab (AID 2284041; active = hit-call score of the fitted dose curve at least 0.9, where 1 is the maximum; inactive = score below 0.9;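 note: shift is response with S9 minus without S9 so positive means metabolism raised ER signal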)
Summary of the method: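 Here, parent compounds undergo 2 h phase I metabolism by PB/BNF-induced rat S9 before 24 h transactivation in VM7Luc4E2 cells; the curve models S9-positive minus S9-negative response over a 10-point series.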
With Cc1ccc2ncccc2c1 the outcome was “inactive”.
In the case of C[C@]12C=CC(=O)C=C1CC[C@@H]1[C@@H]2C(=O)C[C@@]2(C)[C@H]1CC[C@]2(O)C(=O)CO, the outcome is reported as “inactive”.
For CC1(C)CC(N=C=O)CC(C)(CN=C=O)C1 (centres undefined), the outcome was “inactive”.
With CCNc1cccc(C)c1 the outcome was “inactive”.
For Clc1cc(Cl)c(Cl)cc1Cl, the outcome was “inactive”.
For COc1ccc(C)cc1N, the outcome was “inactive”.
In the case of CCCCCCCCCCO, the outcome is reported as “inactive”.
With CCCCCC(=O)O the outcome was “inactive”.
For CCCCCCC(=O)OCC, the outcome was “inactive”.
With Cc1ccc(C)c(C)c1 the outcome was “inactive”.
For CNCc1cc(F)ccc1Oc1ccc(Cl)c(Cl)c1, the outcome was “inactive”.
In the case of CNC(=O)[C@H]1O[C@@H](n2cnc3c(NCc4cc(Cl)ccc4OCc4cc(C)no4)ncnc32)[C@H](O)[C@@H]1N, the outcome is reported as “inactive”.
For COc1cc(C=O)ccc1O, the outcome was “inactive”.
With CC1=C(/C=C/C(C)=C/C=C/C(C)=C/CO)C(C)(C)CCC1 the outcome was “inactive”.
With Nc1ccc2c(c1)C(=O)c1ccccc1C2=O the AC50 was 3.51 µM (active).
With CCCCCCCC=O the AC50 was 15.6 µM (active).
With Cc1ccc(C(C)C)c(O)c1 the outcome was “inactive”.

Tested on: DIO2 (gene 1734)
Assay: CCTE_GLTED_hDIO2: CCTE's human Deiodinase 2 (DIO2) Inhibition Assay, Great Lakes Toxicology and Ecology Division (GLTED) Lab (AID 2284050)
Summary of the method: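 Triplicate cell-free incubations (3 h) of human DIO2 with chemical preceded colorimetric Sandell-Kolthoff quantitation of liberated iodide; DMSO served as negative control for curve fitting.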
In the case of CN[C@H]1CC[C@@H](c2ccc(Cl)c(Cl)c2)c2ccc(S(N)(=O)=O)cc21, the AC50 is reported as 49.3 µM (active).
For CCCCCCCCCCCCCO, the outcome was “inactive”.
In the case of CCCCC(CC)COC(=O)CC(C(=O)OCC(CC)CCCC)S(=O)(=O)O (centres undefined), the AC50 is reported as 85.1 µM (active).
For COc1cc(-c2nc(NC(=O)c3cc4cc(C)cc(C)c4n3CC(=O)O)sc2CCC2CCCCC2)c(OC)cc1Cl, the outcome was “inactive”.
With CC=Cc1ccc(O)c(OC)c1 the AC50 was 68 µM (active).
With CC1=C(/C=C/C(C)=C/C=C/C(C)=C/CO)C(C)(C)CCC1 the AC50 was 47 µM (active).

Tested on: DIO3 (gene 1735)
Assay: CCTE_GLTED_hDIO3: CCTE's human Deiodinase 3 (DIO3) Inhibition Assay, Great Lakes Toxicology and Ecology Division (GLTED) Lab (AID 2284055);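 note: potency is for inhibition seen as loss of released iodide signal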
Summary of the method: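 Steps: incubate adenovirus-produced hDIO3 with chemical for 3 hours; detect freed iodide via cerium-arsenic Sandell-Kolthoff colorimetry; compare with DMSO baseline.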
For CN[C@H]1CC[C@@H](c2ccc(Cl)c(Cl)c2)c2ccc(S(N)(=O)=O)cc21, the AC50 was 45.9 µM (active).
In the case of CCCCCCCCCCCCCO, the AC50 is reported as 51.8 µM (active).
In the case of CCCCC(CC)COC(=O)CC(C(=O)OCC(CC)CCCC)S(=O)(=O)O (centres undefined), the AC50 is reported as 92.2 µM (active).
For COc1cc(-c2nc(NC(=O)c3cc4cc(C)cc(C)c4n3CC(=O)O)sc2CCC2CCCCC2)c(OC)cc1Cl, the AC50 was 8.64 µM (active).
For CC=Cc1ccc(O)c(OC)c1, the AC50 was 14.9 µM (active).
In the case of CC1=C(/C=C/C(C)=C/C=C/C(C)=C/CO)C(C)(C)CCC1, the AC50 is reported as 28.3 µM (active).
